DT40 TDP1 no CPT – qHTS for Inhibitors of human tyrosyl-DNA phosphodiesterase 1 (TDP1): qHTS in cells in absence of CPT; Potency, µM (series often up to 46.2 µM), most hits filed as inhibitors; 420,000 tested, 15% active; DT40 Tdp1-/- hTDP1 cells, no CPT, ATP luminescence, 48 h; further: nearly all actives have a fitted effect of over 55% in size
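Growth of hTDP1-complemented DT40 Tdp1-knockout cells is measured by ATP luminescence after at least 48 hr compound exposure at 37 °C, with DMSO substituting for the 20 nM CPT used in the parallel screen.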
12-LOX inh – Primary qHTS assay for inhibitors of human arachidonate 12S-lipoxygenase (ALOX12): Round 2 | purified 12hLO, xylenol orange hydroperoxide absorbance | Potency, µM (doses to about 108 µM), usual class: inhibitors | 580,000 tested, 1.1% active | AID 1671190, 2021
Target sequence (P18054 whole entry, looked up): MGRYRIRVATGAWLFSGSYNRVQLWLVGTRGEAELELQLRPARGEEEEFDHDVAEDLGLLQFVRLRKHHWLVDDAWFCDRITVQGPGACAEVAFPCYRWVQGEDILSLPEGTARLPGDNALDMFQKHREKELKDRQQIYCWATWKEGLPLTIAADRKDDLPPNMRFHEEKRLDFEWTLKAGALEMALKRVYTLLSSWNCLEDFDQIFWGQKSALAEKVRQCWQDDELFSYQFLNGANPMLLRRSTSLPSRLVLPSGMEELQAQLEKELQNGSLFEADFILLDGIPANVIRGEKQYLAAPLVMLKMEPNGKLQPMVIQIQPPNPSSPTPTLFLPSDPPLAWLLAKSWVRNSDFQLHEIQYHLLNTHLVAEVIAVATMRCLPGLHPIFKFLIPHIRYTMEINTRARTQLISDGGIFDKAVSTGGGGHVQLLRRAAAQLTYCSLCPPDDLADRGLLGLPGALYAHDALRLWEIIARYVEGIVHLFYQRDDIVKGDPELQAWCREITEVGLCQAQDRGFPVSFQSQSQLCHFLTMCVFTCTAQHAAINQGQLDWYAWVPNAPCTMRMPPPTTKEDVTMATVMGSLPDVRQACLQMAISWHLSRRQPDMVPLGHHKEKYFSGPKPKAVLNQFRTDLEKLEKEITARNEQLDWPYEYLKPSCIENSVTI
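Purified human 12hLO at 150 nM in 25 mM Hepes, 0.01% Triton X-100, pH 7.0, preincubated 15 min at room temperature with compound. Reaction started with 40 uM arachidonic acid, 30 min at room temperature. Hydroperoxide measured by Fe-xylenol orange, 573/405 nm absorbance ratio.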
ELG1 DNA repair – qHTS screen for small molecules that inhibit ELG1-dependent DNA repair in human embryonic kidney (HEK293T) cells expressing luciferase-tagged ELG1. HEK293T ELG1-luciferase reporter, luminescence, 16 h; DNA damage induced by 5-fluorouridine. Potency, µM (series often up to 46.1 µM), most hits filed as inhibitors. 330,000 tested, 2.3% active. AID 504467, 2011; further: nearly all actives have a fitted effect of over 55% in size
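Step one: seed 2,000 cells per well. Step two: pin-transfer compound or DMSO alongside 5-fluorouridine. Step three: incubate 16 hr, 37 °C, 5% CO2. Step four: add ONE-Glo, wait 30 min, read luminescence.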
DT40 TDP1 CPT – qHTS for Inhibitors of human tyrosyl-DNA phosphodiesterase 1 (TDP1): qHTS in cells in presence of CPT; chicken DT40 Tdp1-/-;hTDP1 cells + 20 nM CPT, ATP luminescence, 48 h; 420,000 tested, 12% active; Potency, µM (doses to about 46.2 µM), most hits filed as inhibitors; AID 686979, 2013; further: nearly all actives have a fitted effect of over 55% in size
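Cell growth measured by CellTiter-Glo luminescence after a minimum 48 h, 37 C compound exposure with 20 nM CPT in Tdp1-knockout DT40 cells stably expressing hTDP1, seeded 400/well; qHTS titration format.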
RORg inh – qHTS for inhibitors of ROR gamma transcriptional activity; 310,000 tested, 5.4% active; Potency, µM (titrated, usually from 53.6 µM), most hits filed as inhibitors; Drosophila S2 Gal4-RORgamma UAS-luciferase reporter, 20 h; further: nearly all actives have a fitted effect of over 60% in size
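Drosophila Schneider cells stably carrying a metallothionein-driven Gal4 DBD–ROR gamma fusion and a UAS-Photinus luciferase reporter were exposed to compound for 1 hr, then induced with copper sulfate (700 uM final) for 20 hr at ambient temperature before luminescence reading.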
VP16 counter – VP16 counterscreen qHTS for inhibitors of ROR gamma transcriptional activity | Drosophila S2 Gal4-VP16 UAS-luciferase, luminescence, 20 h | Potency, µM (highest dose often 53.6 µM), hits mostly inhibitors | 310,000 tested, 3.5% active | AID 2546, 2010;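 further: Gal4-VP16 expression switched on by copper sulfate through the metallothionein promoter; nearly all actives have a fitted effect of over 50% in size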
A number is an active result; . = inactive; ? = inconclusive; / = no result shown; ! = not active in a repeat; [ ] = remark or other dose. Most compounds without a hit are left out; they make up all but 15% or so of the library. The call rests on the fitted dose curve; in most records, active means well fitted curve in the direction sought with a large enough effect; inconclusive means small, poorly fitted or top-dose-only effect, or another doubt; inactive means no such curve, though single readings can be large; an effect the other way counts as inactive or inconclusive.

SMILES	DT40 TDP1 no CPT	12-LOX inh	ELG1 DNA repair	DT40 TDP1 CPT	RORg inh	VP16 counter
CCOc1cccc(CNc2ccc(O)cc2)c1OCc1ccccc1Cl	12µM	.	18µM	13µM	.	.
O=C(CN(c1ccc(Cl)cc1)S(=O)(=O)c1ccc(Cl)c([N+](=O)[O-])c1)NCCc1ccccc1	?	.	?	?	.	.
COc1ccc(N2CCN(C3CCCN(C/C=C/c4ccccc4OC)C3)CC2)cc1 (stereo not given)	/	.	/	/	/	/
CC(C)(C)Cc1nnc(NC(=O)Cc2cccs2)s1	?	44.7µM	.	.	.	.
Oc1ccc(N2CCN(c3nnnn3-c3ccccc3)CC2)cc1	21µM	?	?	?	.	.
COc1ccc(C2CC(=O)Nc3c2c(=O)nc(SC)n3C)cc1 (stereo not given)	/	.	/	/	/	/
CN=CC1=C(O)CC(C)(C)CC1=O	.	.	.	.	.	.
CC[C@]1(O)C[C@@H]2CN(CCc3c([nH]c4ccccc34)[C@@](C(=O)OC)(c3cc4c(cc3OC)N(C)C3[C@]45CCN4CC=C[C@](CC)(C45)[C@@H](OC(C)=O)[C@]3(O)C(=O)OC)C2)C1 (stereo not given in full)	0.016µM	.	/	0.025µM	/	/
CCCS(=O)(=O)NCC1Cn2cccc2C(=O)N1Cc1ccccc1 (stereo not given)	/	.	/	/	/	/
O=C(NCC1CC1)c1cc2c(c(-c3cccc(-c4ccccc4F)c3)n1)[C@H](CCO)N(C(=O)CC1CC1)C2	18µM	.	/	?	/	/
CN(CCCO)C(=O)c1cccc(CC2CCNCC2)c1	/	.	/	/	/	/
CN(C)c1cc[n+](CC(=O)Nc2cccc([N+](=O)[O-])c2)cc1	3.26µM	.	.	?	.	.
COc1ccc(N(C(=O)c2snc(C(N)=O)c2N)C(C(=O)NC2CCCC2)c2ccco2)c(OC)c1 (stereo not given)	23µM	.	.	?	?	.
O=C(CSc1ccc(Cl)cc1)N/N=C/c1ccc([N+](=O)[O-])o1	?	40µM	.	16µM	.	?
O=C(N/N=C/c1ccc2c(c1)OCO2)c1sc2cc(Cl)ccc2c1Cl	5.17µM	.	.	5.8µM	.[10 µM]	.
Cn1cc(/C=C2\SC(=O)NC2=S)c2ccccc21	.	.	.	.	2.5µM	6.3µM
CN(C)/C=N/C1=C(C#N)C(c2cccs2)c2ccc3ccccc3c2O1 (stereo not given)	4.1µM	?	?	4.1µM	.	.
CCOCC(=O)N1CCC(Cc2ccc(C(=O)N(C)C)cc2)CC1	/	.	/	/	/	/
CCCc1ccc(C(=O)NNC(=O)c2ccc(Br)cc2)cc1	.	.	.	.	.	.
CCN(C[C@H]1N[C@@](CC)(C(=O)OC)[C@H]2C(=O)N(Cc3ccccc3)C(=O)[C@@H]12)C(=O)Nc1ccc(C(F)(F)F)cc1	6.5µM	.	.	.	/	/
CCCc1n[nH]c(=S)n1Cc1ccco1	.	.	.	.	.	.
Cc1cccc(C)c1NC(=S)NN(Cc1ccccc1)c1ccccc1	?	.	.	?	5.01µM	?
Cc1cc(NC(=O)C(C)C)cc(-c2nc3ncccc3o2)c1O	13µM	.	/	?	/	/
Cc1ccc(NS(=O)(=O)c2ccc(NC(=O)C3CC3)cc2)c(C)c1	?	.	.	?	.	25.1µM
O=C(CN1CCCC1=O)NC1CCCc2c1cnn2-c1cc(F)cc(F)c1 (stereo not given)	.	.	.	.	.	.
SMILES	DT40 TDP1 no CPT	12-LOX inh	ELG1 DNA repair	DT40 TDP1 CPT	RORg inh	VP16 counter
Cc1cn2nc(C(=O)N3CCN(C(=O)c4ccco4)CC3)cc2c(N2CCCC2)n1	/	.	/	/	/	/
CCCOc1ccc2c(-c3ccccc3)cc(=O)oc2c1	/	.	/	/	/	/
COc1cccc(C2C(C(=O)Nc3ccccc3OC)=C(C)Nc3nc(-c4ccco4)nn32)c1 (stereo not given)	18.4µM	.	/	?	/	/
CC(C)CNc1ccc2c(n1)C(C)(C(=O)NCCc1cnc[nH]1)CN(Cc1ccccc1)C2 (stereo not given)	/	.	/	/	/	/
COc1ccccc1/C=C/c1nc(C#N)c(NCCCn2ccnc2)o1	/	.	/	/	/	/
CCCn1nnc(NC(=S)NC(=O)c2ccccc2OC)n1	18µM	?	.	?	/	/
COCC1CN(C(C)=O)CC12CCN(Cc1ccc(F)cc1)CC2 (stereo not given)	/	.	/	/	/	/
COC[C@@H]1CN(C(=O)c2ncccc2C)C[C@H]1c1nc(C2CC2)no1	/	.	/	/	/	/
CN=c1scc(C)n1/N=C/c1ccc(O)cc1	23µM	.	?	?	?	2.5µM
Cc1ccc(Cn2c(C3CCCN3c3nc(C)cs3)nc3cc(C(=O)NCCCO)ccc32)cc1 (stereo not given)	.	.	/	.	/	/
Cc1nc(N)nc(Nc2ccc(C#N)cc2)c1Br	?	.	.	?	.	.
Cc1cc(C)c(N=C2C(=O)Nc3ccccc32)c(C)c1	.	.	?	.	.	.
O=C(CCc1nc2ccccc2s1)N1CCC(Cc2noc(-c3ccc(F)cc3)n2)C1 (stereo not given)	/	.	/	/	/	/
Cc1ccc(S(=O)(=O)Nc2ccc(O)c(Sc3ncn[nH]3)c2)cc1	.	?	.	.	.	.
Cc1cccc(CSc2nc3ccncc3n2CC(=O)Nc2ccc(C)c(C)c2)c1	/	/	?	/	.	.
COCC(C)n1c(C)cc(C(=O)Cn2cnc3sccc3c2=O)c1C (stereo not given)	/	.	/	/	/	/
CCOC(=O)c1c(-c2ccccc2)csc1NC(=O)c1ccc(S(=O)(=O)N2CCOCC2)cc1	10µM	.	?	5.8µM	.	.
C[C@H](CO)N1C[C@H](C)[C@H](CN(C)Cc2ccc(F)cc2)Oc2ncc(Br)cc2C1=O	/	.	/	/	/	/
Cc1cc2nc(C(=O)Nc3ccc(C(C)C)cc3)c(=O)n(C)c2cc1C	/	.	/	/	/	/
C=CCn1c(=S)[nH]c2scc(-c3ccc(C)o3)c2c1=O	10.3µM	.	?	?	0.282µM	1.26µM
COc1ccc(OC)c(S(=O)(=O)N2CC=C(c3c(C)n(CC(=O)N4CCCC4)c4ccccc34)CC2)c1	18µM	.	/	16µM	/	/
COCCn1c(=O)c2c(nc3n2CC(C)CN3CCc2ccccc2)n(C)c1=O (stereo not given)	?	.	.	?	.	?
O=C(Nc1ccccc1)N1CCCC(Cn2c(C3CC3)nc3cccnc32)C1 (stereo not given)	/	.	/	/	/	/
O=S(=O)(NCc1ccccn1)c1cc(Cl)ccc1Cl	.	?	.	.	8.91µM	10µM
CN1CCN(c2ccc(CNS(=O)(=O)c3ccc(Cl)cc3)cc2)CC1	11.6µM	.	.	?	.	.
SMILES	DT40 TDP1 no CPT	12-LOX inh	ELG1 DNA repair	DT40 TDP1 CPT	RORg inh	VP16 counter
COc1ccc(NC(=O)c2ccc(S(=O)(=O)N3CCCC3)cc2)cc1OC	.	.	.	?	/	/
CC(C)=CCCC1=CC[C@H](C(=O)O)[C@H](C(=O)O)C1	.[9.04 µM]	.	/	.[9.04 µM]	.	.
N#Cc1cccc(Cn2cc(C(F)(F)F)ccc2=O)c1	.	.	?	.	.	.
CCc1nc2c(OCC=C(C)C)cccn2c1N(C)C(=O)c1ccc(OC)cc1	13µM	.	/	23µM	/	/
CCOc1cc(CNC(=O)c2ccc(C)c(NC(=O)c3nsc4ccccc34)c2)ccc1OC	7.31µM	.	/	7.31µM	/	/
CCOc1ccc(C2C=C(c3cccc(OC)c3)Nc3nnnn32)cc1 (stereo not given)	?	.	/	?	/	/
O=C1CN(C(=O)c2ccccc2[N+](=O)[O-])C(c2ccccc2)c2cc(Br)ccc2N1 (stereo not given)	?	.	18µM	21µM	.	?
